# High-throughput results from PubChem.
# Wnt act – Wnt/beta-catenin pathway activators, primary screen, cell-based, plate reader, single point | activation, % at 9.35 µM | hit rate 1.2% among 300,000 | Wnt/beta-catenin reporter cell assay, activator; in the data active = activation above about 30%, passing the limit was not always enough; inconclusive = no clear call, values can overlap the other calls;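 note: 0% = neutral control wells and 100% = positive control wells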
# AHR activator – AHR activators, primary screen, cell-based, luminescence, luciferase reporter, human; Aryl hydrocarbon receptor (Homo sapiens), P35869; AHR-responsive luciferase reporter cells; activation, % at 5 µM; hit rate 2.5% among 320,000; AID 2796, 2010; in the data active = activation above about 47%;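 note: 0% = vehicle wells and 100% = reference agonist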
# Target sequence (P35869 whole entry, looked up): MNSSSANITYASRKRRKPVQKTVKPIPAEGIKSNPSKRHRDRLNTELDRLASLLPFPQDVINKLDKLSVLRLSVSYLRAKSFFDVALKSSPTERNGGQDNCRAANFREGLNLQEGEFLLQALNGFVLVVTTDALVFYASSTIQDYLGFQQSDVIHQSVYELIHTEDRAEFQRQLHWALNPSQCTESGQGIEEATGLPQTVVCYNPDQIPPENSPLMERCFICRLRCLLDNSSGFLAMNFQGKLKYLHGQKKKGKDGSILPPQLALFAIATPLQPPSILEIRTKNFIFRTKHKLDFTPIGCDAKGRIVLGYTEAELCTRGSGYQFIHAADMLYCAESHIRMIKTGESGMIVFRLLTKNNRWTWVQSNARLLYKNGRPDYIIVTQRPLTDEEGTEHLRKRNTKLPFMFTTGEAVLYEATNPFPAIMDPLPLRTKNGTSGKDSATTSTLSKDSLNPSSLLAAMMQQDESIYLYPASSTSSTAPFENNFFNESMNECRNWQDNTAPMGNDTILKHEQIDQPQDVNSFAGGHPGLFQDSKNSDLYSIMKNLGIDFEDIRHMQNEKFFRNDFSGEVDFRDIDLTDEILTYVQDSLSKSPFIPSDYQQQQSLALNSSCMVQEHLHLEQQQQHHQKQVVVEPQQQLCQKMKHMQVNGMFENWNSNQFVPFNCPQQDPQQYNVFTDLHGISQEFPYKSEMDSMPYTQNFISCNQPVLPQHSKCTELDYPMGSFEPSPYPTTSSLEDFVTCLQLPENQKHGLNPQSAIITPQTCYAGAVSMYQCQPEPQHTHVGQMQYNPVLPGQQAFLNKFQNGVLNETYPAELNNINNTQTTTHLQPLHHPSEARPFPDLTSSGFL
# MITF act – activators of MITF-driven TRPM1 promoter reporter, primary screen, cell-based, SK-MEL-5, luciferase, single point | SK-MEL-5 TRPM1-promoter luciferase, 24 h; % of positive control, neutral wells = 0 | activation, % at 12.5 µM | hit rate 0.75% among 300,000;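 active = mean activation of at least 80% with every replicate also reaching 80%; inconclusive = mean reaches 80% but some replicate falls short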;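 note: 0% = neutral control wells and 100% = parthenolide positive control wells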
# FXN GAA850 act – FXN promoter activators, primary screen, cell-based, luciferase luminescence, HEK293 lucGAA850; HEK293 lucGAA850 FXN promoter luciferase reporter, 24 h; percent of 10 µM SAHA response; activation, % at 6 µM; hit rate 0.56% among 360,000; AID 540364, 2011;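 active = activation above the average of all compounds screened plus 3 SD, cutoff fixed separately per campaign, cut at about 7.5% in these data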;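 note: 0% = DMSO wells and 100% = 10 µM SAHA wells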
# esBAF inh – Bmi1 luciferase reporter increase in mESCs, primary screen, esBAF inhibitor project, mouse ES cells, Bmi1 luciferase knock-in, single point; reporter increase, % at 12.5 µM; hit rate 2% among 350,000; 24 h; 100% = twice the neutral-well signal; in the data active = activation above about 40%; inconclusive = no clear call, values can overlap the other calls;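 note: 0% = median of the plate's neutral control wells and 100% = double that signal; a rise in the Bmi1 reporter signal indicates esBAF inhibition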
# * hit, by the source's call; ? = inconclusive; nt = no result shown; ! = repeats disagree. Sampled rows, rich in hits. Any-hit rate of the full collection: about 4.2%.
SMILES,Wnt act,AHR activator,MITF act,FXN GAA850 act,esBAF inh
C[C@@H]1CN([C@@H](C)CO)C(=O)c2cc(NC(=O)Nc3ccc(C(F)(F)F)cc3)ccc2O[C@H]1CN(C)Cc1ccc(C(F)(F)F)cc1,nt,nt,nt,nt,4.5
CC1CCc2nc(NC(=O)CCSc3ccccc3)sc2C1 (stereo not given),1.0,-1.1,15.1,-1.3,18.6
COc1ccc(C(=O)NCCn2ccc3ccccc32)cc1,nt,-5.0,97.6*,0.3,43.8*
CNC[C@@H]1Oc2ccc(NS(=O)(=O)c3ccc(C)cc3)cc2C(=O)N([C@@H](C)CO)C[C@@H]1C,nt,nt,nt,nt,-3.0
C[C@@H]1CCCCO[C@@H](CN(C)C(=O)Nc2ccc(F)cc2)[C@@H](C)CN([C@H](C)CO)C(=O)c2cc(NC(=O)CCC(F)(F)F)ccc2O1,nt,nt,nt,nt,0.9
COc1cccc(-c2ccc3c(c2)[C@H]2[C@H](CCN2C(=O)c2ccccn2)[C@H](CO)N3)c1,nt,nt,nt,nt,44.9*
COc1cccc(NC(=O)N2C[C@H](O)COC[C@@H]3O[C@H](CC(=O)NC4CCCC4)CC[C@H]32)c1,nt,nt,nt,nt,-1.2
O=C(Nc1ccc(N2CCOCC2)nc1)c1ccc(C(F)(F)F)cc1,-1.8,-8.3,9.4,-1.8,nt
COc1cc(N/C(N)=N/c2nc(C)cc(C)n2)cc(OC)c1,1.1,65.1*,-0.6,-1.8,-4.1
CCOC(=O)c1c(C)[nH]c2cc(Br)c(O)cc12,48.3*,1.5,nt,0.9,53.7*
COc1ccc(/C=C2\COc3ccccc3C2=O)c(OC)c1,-4.6,1.3,36.7,1.9,62.6*
CC1(C)Cc2c(cnn2-c2ccc(F)cc2)C(NC(=O)CCN2CCCC2=O)C1 (stereo not given),17.4,2.8,26.0,3.8,44.5*
N=C1N(c2ccccc2)C(=S)C(=Nc2ccccc2)N1c1ccccc1,-3.2,nt,-46.4,1.8,nt
CC(=O)N1[C@H](C(=O)NC2CCC2)[C@@H](CO)[C@@H]2Cn3c(ccc(-c4ccc(F)cc4)c3=O)[C@@H]21,nt,nt,nt,nt,0.4
CCC(=O)N(CC)c1nc(-c2ccc(OC)cc2)cs1,25.8,14.3,71.7,2.3,71.6*
Cc1ccc(SCc2c(-c3ccccc3)nn(C)c2Cl)cc1,nt,6.1,15.7,2.7,-3.1
O=C(Nc1nc2ccccc2s1)c1ccc(F)cc1,46.7*,18.7,29.4,0.1,10.3
Cc1nc(-c2ccc(NC(=O)C3CC3)cc2)cs1,13.8,-0.9,?,4.0,49.3*
COC(=O)Cn1ncc2c(C)n(Cc3ccccc3)c(C)c2c1=O,11.1,-0.1,37.8,2.8,52.2*
O=C(OC1CCc2ccccc2C1=O)c1ccccc1O (stereo not given),2.6,4.2,nt,-0.2,46.2*
O=C(NCC[C@H]1CC[C@H](NS(=O)(=O)c2cccc(F)c2)[C@H](CO)O1)C1CC1,nt,nt,nt,nt,-5.9
CC1(C)CC(/C=C/c2ccccc2)=Nc2ccccc2N1,-4.5,13.2,95.0*,5.4,nt
O=C(O)c1ccc(-c2nnc(-c3cccc(Br)c3)o2)cc1,12.5,nt,63.9,4.3,71.3*
CC(=O)N1[C@@H]2c3ccc(-c4ccccc4)c(=O)n3C[C@@H]2[C@@H](CO)[C@@H]1C(=O)NCc1ccccc1Cl,nt,nt,nt,nt,0.1
Cc1ncsc1C(=O)Nc1nc2c(s1)CC(C)CC2 (stereo not given),32.3*,13.8,53.8,6.2,10.9
SMILES,Wnt act,AHR activator,MITF act,FXN GAA850 act,esBAF inh
O=C(Nc1ccc([N+](=O)[O-])cn1)c1cccnc1,-2.7,0.9,nt,0.8,-6.0
O=C(C[C@H]1CC[C@H](NC(=O)Nc2ccc(C(F)(F)F)cc2)[C@@H](CO)O1)NCCN1CCCC1,nt,nt,nt,nt,-6.7
COCC(=O)N(C)C[C@H]1Oc2cc(-c3ccccc3F)ccc2S(=O)(=O)N([C@@H](C)CO)C[C@@H]1C,nt,nt,nt,nt,3.0
COC(CNC(=O)c1ccc2c3c(onc13)-c1ccccc1C2=O)OC,70.7*,-1.2,nt,4.0,nt
COc1ccc(/C=N/NC(=O)c2ccccc2OCc2ccccc2)c(OC)c1,-2.2,10.6,1.3,-3.1,-5.1
Cc1nn(CC(=O)Nc2ccccn2)c(=O)c2ccccc12,-4.4,0.5,7.8,1.0,-3.7
COc1ccc(S(=O)(=O)N(C)C[C@@H]2Oc3ccc(NS(=O)(=O)c4ccccc4)cc3C(=O)N([C@@H](C)CO)C[C@@H]2C)cc1,nt,nt,nt,nt,2.8
Cc1ccc(O)c(CN(C)Cc2cc(C)ccc2O)c1,24.9,nt,71.8,3.2,50.6*
Cc1ccc(NC(=O)c2ccc3c(c2)OCO3)cc1Cl,4.2,13.4,51.0,4.2,29.8
CCN1C(=O)/C(=C2/C=Cc3ccccc3N2C)OC1=S,nt,-1.1,101.0*,2.1,26.6
Cn1nc(C(F)(F)F)c(C(=O)Nc2ccc(Cl)cc2)c1Cl,nt,-4.3,nt,0.8,12.9
CCCn1c(SCC(=O)NC2CCCCC2)nnc1-c1ccncc1,54.2*,3.0,-11.0,0.5,-2.0
O=[N+]([O-])CC(=Nc1ccc(F)cc1)N/N=C\c1oc(O)c2ccccc12,nt,53.7*,nt,nt,nt
O=C1CC(N(O)c2ccccc2)C(=O)N1c1ccc(Cl)c(Cl)c1 (stereo not given),-0.5,3.1,nt,1.9,nt
Cc1cc(C)cc(N=C2NC(=O)/C(=C/c3cccs3)S2)c1,4.7,55.6*,-5.1,2.2,nt
C[C@@H]1CCCCO[C@@H](CN(C)C(=O)Nc2ccc3c(c2)OCO3)[C@H](C)CN([C@@H](C)CO)C(=O)c2cc(NC(=O)Nc3ccc(F)cc3)ccc2O1,nt,nt,nt,nt,0.8
Cc1cc(C)cc(OCC(=O)Nc2nc(-c3cccnc3)cs2)c1,-0.3,66.5*,-10.4,1.7,-1.5
CCC(=O)N1c2ccc(C)cc2C2=NNC(=S)NC21O (stereo not given),nt,61.8*,10.7,0.2,0.1
Cn1c(=O)c(C(=O)Nc2ccccc2S(N)(=O)=O)c(O)c2ccccc21,15.6,22.2,16.2,6.0,51.7*
CO[C@H]1CN(C)C(=O)c2ccc(NC(=O)Nc3ccccc3)cc2OC[C@@H](C)N(C(=O)Nc2c(C)noc2C)C[C@@H]1C,nt,nt,nt,nt,1.3
CCc1cc(C=NC2CCCCC2)c(O)s1,nt,1.9,nt,4.2,51.2*
COCC(=O)Nc1ccc2c(c1)[C@H]1C[C@@H](CC(=O)NCc3ccncc3)O[C@H](CO)[C@H]1O2,nt,nt,nt,nt,1.6
CCNC(=O)C[C@H]1CC[C@@H]2[C@@H](COc3ccc(NC(=O)Nc4ccccc4OC)cc3C(=O)N2C)O1,nt,nt,nt,nt,0.3
Cc1cc(OCc2cc(C(=O)N(C)Cc3ccccn3)no2)cc(C)c1Cl,?,13.1,97.5*,3.4,75.3*
CCc1ccc2c(c1)[C@H]1OCC[C@H]1[C@@H](c1cccs1)N2,nt,78.4*,5.3,-5.5,nt
CCN(CC)C(=S)SC1=CCS(=O)(=O)C1,0.8,-1.8,9.2,0.7,nt
C[C@@H](NC(=O)C[C@H]1CC[C@H](NC(=O)c2cccnc2)[C@H](CO)O1)c1ccccc1,nt,nt,nt,nt,3.4
